# Source: PubChem (National Center for Advancing Translational Sciences (NCATS))
# IMPase inh: qHTS Assay for Identifying the Cell-Membrane Permeable IMPase Inhibitors; Inositol monophosphatase 1 (Rattus norvegicus), P97697; CHO-M1 cells, IP1 accumulation, HTRF TR-FRET ratio; inhibition (IP1 accumulation), % at 46.1 µM; 120,000 tested, under 10 active; AID 901, 2007; active means well fitted curve in the direction sought with a large enough effect in the signal ratio, not every such curve was filed as active; inconclusive means small, poorly fitted or top-dose-only effect, or a change in a side signal; inactive means no such curve, though single readings can be large or run the other way; the % refers to the signal ratio;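 further: cells stimulated with carbachol in lithium chloride buffer; plate controls were DMSO basal wells for no effect and reference inhibitor wells for full effect; higher means more IMPase inhibition seen as more IP1 and lower FRET ratio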
# Target sequence (P97697 whole entry, looked up): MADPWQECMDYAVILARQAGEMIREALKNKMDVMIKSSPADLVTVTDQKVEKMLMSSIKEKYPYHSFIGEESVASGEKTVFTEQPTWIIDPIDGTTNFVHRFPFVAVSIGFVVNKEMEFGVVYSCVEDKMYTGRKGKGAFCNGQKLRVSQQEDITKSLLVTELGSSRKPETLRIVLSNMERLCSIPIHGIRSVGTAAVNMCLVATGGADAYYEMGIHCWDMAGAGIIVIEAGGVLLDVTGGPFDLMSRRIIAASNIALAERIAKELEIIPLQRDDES
#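 Seeded CHO-M1 cells were dosed with compound at up to 46 uM, stimulated with carbachol for 30 min, then lysed in IP-One detection reagents. Higher IP1 lowers the TR-FRET signal.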
# LMNA splice mod: qHTS Assay for Modulators of Lamin A Splicing; HeLa LMNA splicing GFP/RFP minigene ratio, 48 h; Potency, µM (top dose mostly 46.1 µM), without a hit: at the top dose ratio change, negative = inhibition, most hits filed as inhibitors; actives 0.01% (n = 200,000); AID 1487, 2009; active means well fitted inhibition curve with a large enough effect in the signal ratio, with a control signal flat, not every such curve was filed as active; inconclusive means small, poorly fitted or top-dose-only effect, or effect the other way, or a change in a side signal; the % refers to the signal ratio; further: potency means the concentration at half of the fitted maximal effect
#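 Read-out is the ratio of GFP to DsRed2 object intensity, acquired by 488 nm laser-scanning cytometry on HeLa lamin A-EGFP minigene reporter cells. Compound incubation 48 hrs at 37 °C in Opti-MEM with 2% FBS; DMSO 0.5% final.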
# PNC assembly inh: High Content Assay for Compounds that inhibit the Assembly of the Perinucleolar Compartment | PC3M PTB-GFP, PNC prevalence imaging, 16 h; stronger effect = lower value | activity change (PNC), negative = inhibition, % at 10 µM | actives 3.1% (n = 140,000);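 active means readout at or below -70, meaning at least 70% loss of cells showing the perinucleolar compartment, a nuclear body marking cancer cells; inconclusive means readout between -30 and a set limit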;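 further: plate controls were DMSO wells for no effect and camptothecin positive control wells for full effect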
#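 Compounds are pinned in duplicate onto adhered PC3M cells stably expressing GFP-tagged PTB and incubated 16 h at 37 C. Cells are then fixed, nuclei stained with Hoechst, and PNC-positive cells counted.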
# Active calls of the source: *; ? = inconclusive; nt = not tested or not shown; [ ] = another dose, or the depositor's remark. The full list was thinned out, with hits kept by preference. Unless noted, on the % scale 0 is the no-effect control and ±100 the full control effect.
SMILES,IMPase inh,LMNA splice mod,PNC assembly inh
COC(=O)C(NC(=O)c1ccco1)(Nc1cc(C)ccn1)C(F)(F)F (stereo not given),11,-1%,-100*
COCCNC(=O)CN(Cc1ccc2c(c1)OCO2)C(=O)CCC(=O)Nc1nccs1,-4,-12%,8
Cc1ccc(S(=O)(=O)N2CCN(c3ccccn3)CC2)cc1,nt,26%[46 µM],nt
Cc1cccc(NS(=O)(=O)c2ccc(C)c(C(=O)OCC(=O)Nc3cc(C)on3)c2)c1,5,?,-100*
CCN=C1SC(C(=O)Nc2cccc(C(=O)O)c2)CC(=O)N1CC (stereo not given),0,7%,38
COc1cc(C(=O)OCC(=O)N(C)Cc2ccccc2)cc(OC)c1OC,14,-10%,-100*
O=C(NCc1ccco1)c1cccc(S(=O)(=O)N2CCCCC2)c1,-8,-16%,-100*
CCC1=Nc2cc(C(=O)NCc3ccco3)ccc2Sc2ccccc21,nt,?,-7
C=CCn1c(SCc2ccc(C(=O)NCCO)cc2)nc2sc(C)c(C)c2c1=O,nt,31%[46 µM],nt
CC(=O)Oc1ccccc1C(=O)O,-3,-6%,nt
CC(C1CCN(Cc2nc(C3CC3)no2)CC1)N1CCOCC1 (stereo not given),nt,6%[46 µM],nt
CNC(=O)NC(=O)COC(=O)c1ccc(-n2c(C)ccc2C)cc1,6,0%,-115*
Cc1oc2ncn(CC(C)C)c(=O)c2c1C(=O)NCCCN1CCCCC1C (stereo not given),nt,-13%[46 µM],nt
N/C(=N\OC(=O)Cc1ccccc1)c1ccncc1,nt,13%[46 µM],nt
CCOc1ccc(NC(=O)CSc2nnc(C(C)C)n2CC)cc1,3,-3%,-119*
Cc1cc(C)n2cc(CSc3ccccn3)nc2n1,nt,-20%[46 µM],nt
Cc1cccc(COCC(Cc2ccccc2)N2CCN(C(=O)c3ccc(C(F)(F)F)cc3)CCC2=O)c1 (stereo not given),nt,?,-80*
CC(C)(C)C(=O)Nc1ccccc1C(=O)OCc1cc(=O)n2ccsc2n1,nt,-5%[46 µM],nt
CCn1cnc2scc(-c3ccccc3)c2c1=O,11,-4%,-107*
CC(C)CC(=O)NC1CC(=O)N(c2ccc3c(c2)OCCO3)C1 (stereo not given),nt,1%[46 µM],nt
CC(C)c1ccc(S(=O)(=O)N2CCN(C(=S)NCc3ccco3)CC2)cc1,nt,?,-14
O=C(COc1cccc(Br)c1)NN=C1c2ccccc2-c2ccccc21,4,-1%,-119*
CC1CC(C)CN(C(=S)Nc2ccc3nc4n(c(=O)c3c2)CCCCC4)C1 (stereo not given),nt,?,-15
CC(=O)c1cc(-c2ccc(F)cc2)n(CCC(=O)Nc2nc3c(C)cccc3s2)c1C,nt,26%[46 µM],nt
CCOc1cccc(-c2nnc3sc(-c4cccs4)nn23)c1,-3,-2%,-127*
SMILES,IMPase inh,LMNA splice mod,PNC assembly inh
O=C(Cn1nc(-c2ccc(Cl)cc2)c2ccccc2c1=O)Nc1cccc(C(F)(F)F)c1,1,nt,nt
CCOC(=O)C1=C(Cn2cnc3ccccc32)NC(=O)NC1c1cc(C)ccc1C (stereo not given),19,0%,-28
CCOC(=O)c1cc(-c2ccc(OC(F)F)cc2)nc2nc(SC)[nH]c(=O)c12,-15,?,10
O=C(O)/C=C/c1ccc2ccccc2n1,2,?,9
CCCn1c(SCC(=O)N2CCN(C(=O)c3ccco3)CC2)nc2ccccc2c1=O,nt,-20%[46 µM],nt
CCN(C(=O)c1cnc(N2CCOCC2)c2ccccc12)c1cc(C)ccc1C,nt,6%[46 µM],nt
CN1CCN(C2=Cc3ccccc3Sc3cc(F)c(F)cc32)CC1,26,-10%,-88*
COc1ccccc1-c1noc(-c2ccco2)n1,-3,9%,-118*
O=C1Cn2c(nc3ccccc32)N1c1ccccc1F,1,1%,-102*
CC1CC1C(=O)OCC(=O)NC(=O)NCc1ccco1 (stereo not given),1,7%,-88*
C=CCNc1nc(-c2ccc(Cl)cc2)cs1,5,-19%,49
COc1ccc(NC2c3ncccc3C(=O)N2Cc2ccccc2)c(OC)c1 (stereo not given),1,-1%,-100*
CCCNC(=O)C(Cc1ccccc1)NS(=O)(=O)c1ccc2c(c1)CCC(=O)N2 (stereo not given),-8,4%,5
Cc1ccc(/C=C/C(=O)O)cc1S(=O)(=O)NCCCO,-4,-6%,3
CCOC(=O)C1=C(N)OC2=C(C(=O)CCC2)C1c1ccc(C)s1 (stereo not given),11,4%,-107*
Cc1ccnc(NC(=O)C2CCC(CNc3c(N4CCCC4)c(=O)c3=O)CC2)c1 (stereo not given),-4,-2%,-19
